About 2,000 (36%) of roughly 5,500 compounds were called active. Not shown: some 18% with an inconclusive outcome. Cut-off read from the data, not from the text of the source: active = normalized growth mostly below about 0.91 (no sharp cut-off); inconclusive = no clear call, values can overlap the other calls; inactive = mostly above about 0.92. This is one part of the list.
Assay: chemical genetic growth profiling, strain panel (AID 1159580);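 note: tested at 20 µM; growth read once vehicle control cultures reached saturation at 30 °C; 1 = growth at the plate median or of vehicle wells; lower values mean less growth of the strain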
Conditions: S. cerevisiae deletion strains, growth OD
[1] = locus YAL021C, strain ccr4, stronger effect = lower value
[2] = locus YAL026C, strain drs2, stronger effect = lower value
[3] = locus YAL030W, strain snc1, stronger effect = lower value
[4] = locus YBL061C, strain skt5, stronger effect = lower value
[5] = locus YBR009C, strain hhf1, stronger effect = lower value
[6] = locus YBR023C, strain chs3, stronger effect = lower value
[7] = locus YBR171W, strain sec66, stronger effect = lower value
[8] = locus YBR231C, strain swc5, stronger effect = lower value
[9] = locus YBR279W, strain paf1, stronger effect = lower value
[10] = locus YCL011C, strain gbp2, stronger effect = lower value
[11] = locus YCL016C, strain dcc1, stronger effect = lower value
[12] = locus YCL061C, strain MRC1, stronger effect = lower value
[13] = locus YCL069W, strain vba3, stronger effect = lower value
[14] = locus YCR088W, strain abp1, stronger effect = lower value
[15] = locus YDL005C, strain med2, stronger effect = lower value
[16] = locus YDL040C, strain nat1, stronger effect = lower value
[17] = locus YDR001C, strain nth1, stronger effect = lower value
[18] = locus YDR069C, strain doa4, stronger effect = lower value
[19] = locus YDR137W, strain rgp1, stronger effect = lower value
[20] = locus YDR159W, strain sac3, stronger effect = lower value
[21] = locus YDR297W, strain sur2, stronger effect = lower value
[22] = locus YDR334W, strain swr1, stronger effect = lower value
[23] = locus YDR335W, strain msn5, stronger effect = lower value
[24] = locus YDR392W, strain spt3, stronger effect = lower value
[25] = locus YEL003W, strain gim4, stronger effect = lower value
[26] = locus YEL037C, strain rad23, stronger effect = lower value
[27] = locus YEL061C, strain CIN8 (second series), stronger effect = lower value
[28] = locus YER015W, strain faa2, stronger effect = lower value
[29] = locus YER016W, strain bim1, stronger effect = lower value
[30] = locus YER111C, strain swi4, stronger effect = lower value
[31] = locus YER155C, strain BEM2 (second series), stronger effect = lower value
[32] = locus YFR010W, strain ubp6, stronger effect = lower value
[33] = locus YGL167C, strain pmr1, stronger effect = lower value
[34] = locus YGL173C, strain kem1, stronger effect = lower value
[35] = locus YGL227W, strain vid30, stronger effect = lower value
[36] = locus YGL240W, strain doc1, stronger effect = lower value
[37] = locus YGL253W, strain hxk2, stronger effect = lower value
[38] = locus YHR013C, strain ard1, stronger effect = lower value
[39] = locus YHR027C, strain rpn1, stronger effect = lower value
[40] = locus YHR142W, strain chs7, stronger effect = lower value
[41] = locus YJL092W, strain hpr5, stronger effect = lower value
[42] = locus YJL095W, strain BCK1 (second series), stronger effect = lower value
[43] = locus YJL115W, strain asf1, stronger effect = lower value
[44] = locus YJL129C, strain trk1, stronger effect = lower value
[45] = locus YJL154C, strain vps35, stronger effect = lower value
[46] = locus YJL164C, strain tpk1, stronger effect = lower value
[47] = locus YJL166W, strain qcr8, stronger effect = lower value
[48] = locus YKL160W, strain elf1, stronger effect = lower value
[49] = locus YKR026C, strain gcn3, stronger effect = lower value
[50] = locus YKR091W, strain srl3, stronger effect = lower value
[51] = locus YLL001W, strain dnm1, stronger effect = lower value
[52] = locus YLL026W, stronger effect = lower value
[53] = locus YLL041C, strain sdh2, stronger effect = lower value
[54] = locus YLR027C, strain aat2, stronger effect = lower value
[55] = locus YLR221C, strain rsa3, stronger effect = lower value
[56] = locus YLR258W, strain gsy2, stronger effect = lower value
[57] = locus YLR262C, strain YPT6 (second series), stronger effect = lower value
[58] = locus YLR320W, strain mms22, stronger effect = lower value
[59] = locus YLR342W, strain FKS1, stronger effect = lower value
[60] = locus YLR357W, strain rsc2, stronger effect = lower value
[61] = locus YLR370C, strain arc18, stronger effect = lower value
[62] = locus YLR384C, strain iki3, stronger effect = lower value
[63] = locus YML120C, strain ndi1, stronger effect = lower value
[64] = locus YMR058W, strain fet3, stronger effect = lower value
[65] = locus YMR125W, strain sto1, stronger effect = lower value
[66] = locus YMR129W, stronger effect = lower value
[67] = locus YMR205C, strain PFK2, stronger effect = lower value
[68] = locus YMR231W, strain pep5, stronger effect = lower value
[69] = locus YNL071W, strain lat1, stronger effect = lower value
[70] = locus YNL209W, strain ssb2, stronger effect = lower value
[71] = locus YNL248C, strain rpa49, stronger effect = lower value
[72] = locus YNL322C, strain KRE1 (second series), stronger effect = lower value
[73] = locus YNR049C, strain mso1, stronger effect = lower value
[74] = locus YOR001W, strain rrp6, stronger effect = lower value
[75] = locus YOR070C, strain gyp1, stronger effect = lower value
[76] = locus YOR080W, strain dia2, stronger effect = lower value
[77] = locus YOR083W, strain WHI5, stronger effect = lower value
[78] = locus YOR106W, strain vam3, stronger effect = lower value
[79] = locus YOR265W, strain rbl2, stronger effect = lower value
[80] = locus YOR270C, strain vph1, stronger effect = lower value
[81] = locus YOR290C, strain snf2, stronger effect = lower value
[82] = locus YPL051W, strain arl3, stronger effect = lower value
[83] = locus YPL078C, strain atp4, stronger effect = lower value
[84] = locus YPL106C, strain sse1, stronger effect = lower value
[85] = locus YPL240C, strain hsp82, stronger effect = lower value

Measured: normalized growth

C=CCSSSCC=C
inactive: [1] 0.962 | [2] 0.97 | [3] 0.989 | [4] 1 | [5] 0.957 | [6] 0.986 | [7] 0.994 | [8] 0.974 | [9] 0.991 | [10] 0.984 | [11] 1 | [12] 0.98 | [13] 0.973 | [14] 0.984 | [15] 0.97 | [16] 0.987 | [17] 0.988 | [18] 0.965 | [19] 0.984 | [20] 0.937 | locus YDR195W, strain ref2 0.944 | [21] 0.989 | [22] 0.966 | [23] 0.986 | [24] 0.782 | [25] 0.98 | [26] 0.958 | [27] 0.979 | [28] 0.976 | [29] 0.992 | [30] 0.991 | [32] 0.956 | [33] 0.983 | [34] 0.988 | [35] 0.995 | [36] 0.944 | [37] 0.987 | [38] 0.937 | [39] 1 | [40] 0.981 | [41] 0.966 | [42] 0.991 | [43] 0.975 | [44] 0.958 | [45] 0.979 | [46] 0.974 | [47] 0.976 | locus YJL187C, strain SWE1, stronger effect = lower value 0.984 | [48] 0.995 | [49] 0.978 | [50] 0.983 | [51] 0.994 | [52] 0.991 | [53] 0.982 | [54] 0.972 | [55] 0.992 | [56] 0.999 | [57] 0.995 | [58] 0.967 | [59] 0.98 | [60] 0.891 | [61] 0.978 | [62] 1.01 | [63] 0.974 | [64] 0.975 | [65] 0.946 | [66] 0.98 | [67] 0.967 | [68] 0.978 | [70] 0.992 | [72] 0.974 | [73] 0.98 | [74] 0.96 | [75] 0.992 | [76] 0.972 | [77] 1 | [78] 0.949 | [79] 0.984 | [80] 0.941 | [81] 0.964 | [82] 0.979 | [83] 0.988 | [84] 0.976 | [85] 0.995
active: [31] 0.765 | [69] 0.847 | [71] 0.877

C=CCSC[C@@H](N)C(=O)O
inactive: [1] 0.993 | [2] 0.986 | [3] 1.01 | [4] 0.996 | [5] 1 | [6] 0.987 | [7] 0.984 | [8] 1 | [9] 1 | [10] 0.982 | [11] 0.998 | [12] 0.981 | [13] 0.99 | [14] 0.994 | [15] 0.988 | [16] 1.01 | [17] 0.986 | [18] 0.994 | [19] 1.01 | [20] 0.991 | locus YDR195W, strain ref2 0.985 | [21] 1 | [22] 0.987 | [23] 0.997 | [24] 0.996 | [25] 0.996 | [26] 1.01 | [27] 0.999 | [28] 0.992 | [29] 1.01 | [30] 1.01 | [31] 1.03 | [32] 0.986 | [33] 0.992 | [34] 0.999 | [35] 0.986 | [36] 1 | [37] 0.993 | [38] 1 | [39] 1.01 | locus YHR030C, strain SLT2, stronger effect = lower value 0.943 | locus YHR079C, strain IRE1, stronger effect = lower value 0.96 | [40] 0.978 | [41] 0.989 | [42] 1.01 | locus YJL095W, strain BCK1, stronger effect = lower value 0.936 | [43] 0.989 | [44] 0.992 | [45] 0.982 | [46] 1 | [47] 1 | locus YJR066W, strain TOR1, stronger effect = lower value 0.901 | [48] 0.985 | [49] 0.986 | [50] 1.01 | [51] 0.987 | [52] 0.993 | [53] 0.985 | [54] 0.993 | locus YLR113W, strain HOG1, stronger effect = lower value 0.973 | [55] 0.994 | [56] 0.99 | [57] 0.995 | [58] 1.01 | [59] 1.02 | [60] 1.01 | [61] 0.999 | [62] 0.993 | [63] 0.986 | [64] 0.992 | [65] 0.986 | [66] 0.985 | [67] 1 | [68] 0.998 | [69] 1 | locus YNL183C, strain NPR1, stronger effect = lower value 0.914 | [70] 0.991 | [71] 0.995 | [72] 1 | [73] 0.997 | [74] 0.997 | [75] 0.992 | [76] 1 | [77] 1.02 | [78] 1 | locus YOR231W, strain MKK1, stronger effect = lower value 0.968 | [79] 0.996 | [80] 1 | [81] 0.993 | [82] 0.998 | [83] 0.999 | [84] 0.986 | [85] 0.999 | locus YPL256C, strain CLN2, stronger effect = lower value 0.948
